These sequences were tested against C6orf203 (assay: pooled miR-30 sensor sort-seq; sequence = guide strand). Details: shRNA.
Further: reference of the scale not given here.

Q: Which sensor-assay potency score (higher = more potent) does the source give for TTTGTAGAAAGCATCTTCCACT here?
A: The sensor-assay potency score (higher = more potent) was -0.297.

Q: With TAGAAAAATACAAGTATCGATT as the sequence, how does the sensor-assay potency score (higher = more potent) read?
A: Its sensor-assay potency score (higher = more potent) is -1.01.

Q: With TAGTAGATTTTGTAGACCTTAT as the sequence, how does the sensor-assay potency score (higher = more potent) read?
A: The sensor-assay potency score (higher = more potent) was -0.878.

Q: With TTAGTAGATTTTGTAGACCTTA as the sequence, how does the sensor-assay potency score (higher = more potent) read?
A: Its sensor-assay potency score (higher = more potent) is -0.225.

Q: For TTTCACTTTCAGTCTTCTCTTC, which sensor-assay potency score (higher = more potent) is on record?
A: The sensor-assay potency score (higher = more potent) was 0.689.

The sequences below were run against C6orf223 in the same assay as above. Details: shRNA.

Q: AATTAGAGCGCATTAGCCGTGC was tested. Which sensor-assay potency score (higher = more potent) did it give?
A: Its sensor-assay potency score (higher = more potent) is -0.806.

Q: Which sensor-assay potency score (higher = more potent) does the source give for TAGAGGAGAGCTCTGAGCCTGG here?
A: Its sensor-assay potency score (higher = more potent) is -0.55.

Q: With AAACACTCTGTCTTCCTGCTTT as the sequence, how does the sensor-assay potency score (higher = more potent) read?
A: The sensor-assay potency score (higher = more potent) was 0.482.

Q: TAATTTCTTCTCGCGCTCGGGG was tested. Which sensor-assay potency score (higher = more potent) did it give?
A: Its sensor-assay potency score (higher = more potent) is -0.685.

Q: How did the sensor-assay potency score (higher = more potent) turn out when AAGTCTTGCCACTTCTTCTGGA was run?
A: Its sensor-assay potency score (higher = more potent) is -0.0269.

Q: For TTGAGGACAGCTGAAGTCTTGC, which sensor-assay potency score (higher = more potent) is on record?
A: Its sensor-assay potency score (higher = more potent) is -0.761.

Q: How did the sensor-assay potency score (higher = more potent) turn out when TTGGCTGAGTCAGACTCTCGGA was run?
A: Its sensor-assay potency score (higher = more potent) is -0.102.

Q: How did the sensor-assay potency score (higher = more potent) turn out when TTTCTTCTCGCGCTCGGGGTGT was run?
A: Its sensor-assay potency score (higher = more potent) is -0.841.

Q: TTTGAGGACAGCTGAAGTCTTG was tested. Which sensor-assay potency score (higher = more potent) did it give?
A: The sensor-assay potency score (higher = more potent) was -0.66.

Q: How did the sensor-assay potency score (higher = more potent) turn out when TTCTTCTGGATGCTCTGACCAT was run?
A: The sensor-assay potency score (higher = more potent) was -0.868.

Q: TCTTCTGGATGCTCTGACCATC was tested. Which sensor-assay potency score (higher = more potent) did it give?
A: Its sensor-assay potency score (higher = more potent) is -1.03.

Q: For TAATTAGAGCGCATTAGCCGTG, which sensor-assay potency score (higher = more potent) is on record?
A: The sensor-assay potency score (higher = more potent) was -0.678.
